Test results as given in PubChem BioAssay (EPA / NIEHS).
Inconclusive results are not listed. Calls of active or inactive are those of the source. How the source made its calls: active means hit-call score of the fitted dose curve at least 0.9, where 1 is the maximum; inconclusive means response in the unintended direction; inactive means score below 0.9.

Columns and labels:
[1] = target: Estrogen receptor (Homo sapiens) (UniProt P03372); experiment: OT_ER_ERaERa_0480: Odyssey Thera (OT) 8-hour HEK293T Protein-Complementation Assay for Estrogen Receptor-alpha/-alpha Homodimer (AID 2283351);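 further: rise in fluorescence from reassembled reporter fragments on ERα LBD homodimer in nucleus or whole cell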
Summary of the method: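 Measures ERα LBD (aa 310-547) homodimer complementation in stably transfected HEK293T at 8 h post-dose, with fluorescence intensity quantified on a laser scanning cytometer relative to DMSO controls.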

[2] = target: rat Mineralocorticoid Receptor (MR), Nr3c2 (gene 25672) (UniProt P22199); experiment: NVS_NR_rMR: NovaScreen (NVS) Nuclear Receptor Binding Assay for rat Mineralocorticoid Receptor (MR) (AID 2283355)
Summary of the method: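 Primary HTS ran in duplicate at a single 25 uM concentration, with concentration-series follow-up for actives. Receptor source: adrenalectomized rat brain supernatant, cell-free. Radioligand displacement read by scintillation at 24 h, relative to DMSO baseline.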

[3] = target: human Peroxisome Proliferator-activated Receptor alpha (PPARa), PPARA (gene 5465) (UniProt Q07869); experiment: NVS_NR_hPPARa: NovaScreen (NVS) Nuclear Receptor Binding Assay for human Peroxisome Proliferator-activated Receptor alpha (PPARa) (AID 2283359);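 further: activity means loss of TR-FRET signal versus DMSO baseline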
Summary of the method: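 Loss of TR-FRET binding signal relative to DMSO was measured 1 h after chemical addition to extracted receptor protein. Chemicals were first tested in duplicate at 25 uM, and actives were followed up in concentration series.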

PGR (gene 5241) = PGR (gene 5241) (UniProt P06401); experiment: NVS_NR_hPR: NovaScreen (NVS) Nuclear Receptor Binding Assay for human Progestron Receptor (PR) (AID 2283360);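 further: active means loss of bound radioligand signal versus DMSO baseline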
Summary of the method: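 Radioligand competition binding on receptor extracted from T47D cells, read by scintillation counting 18 h after dosing. Loss of signal versus DMSO; primary screen in duplicate at 25 uM, actives followed in concentration series.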

[4] = target: Glucocorticoid receptor (Homo sapiens) (UniProt P04150); experiment: NVS_NR_hGR: NovaScreen (NVS) Nuclear Receptor Binding Assay for human Glucocorticoid Receptor (GR) (AID 2283363);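 on AC50: activity is loss of specific radioligand binding signal relative to DMSO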
Summary of the method: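 Compounds first tested in duplicate at 25 uM, actives followed up in concentration series. Binding to extracted GR protein measured as competitive radioligand displacement, filter scintillation read 16 h post-dosing, normalised to DMSO.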

[5] = target: human Adenosine Transporter (Adot), SLC29A1 (gene 2030) (UniProt Q99808); experiment: NVS_TR_hAdoT: NovaScreen (NVS) Transporter Assay for human Adenosine Transporter (Adot) (AID 2283368)
Summary of the method: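 Binding displacement on U937 extracted protein, read 1 h post-dose by filtration and scintillation counting. Primary duplicate test at 25 uM, then singleton concentration series with 50 uM top; DMSO baseline.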

[6] = system: guinea pig Dopamine Transporter (DAT), gene 100714898; experiment: NVS_TR_gDAT: NovaScreen (NVS) Transporter Assay for guinea pig Dopamine Transporter (DAT) (AID 2283369);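 further: active compounds lower bound radioligand signal relative to DMSO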
Summary of the method: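 Cell-free striatal membrane prep (guinea pig), 2 h exposure, filtration + scintillation readout of radioligand binding. Single-point 25 uM duplicate; actives rerun singleton, top conc 50 uM.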

[7] = target: human Serotonin Transporter (SERT), SLC6A4 (gene 6532) (UniProt P31645); experiment: NVS_TR_hSERT: NovaScreen (NVS) Transporter Assay for human Serotonin Transporter (SERT) (AID 2283372)
Summary of the method: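 Human platelet membrane preparation; displacement of radioligand from serotonin transporter measured after 1 h by filtration and scintillation counting. Single 25 uM duplicate screen, then concentration series for actives, with DMSO as negative baseline.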

[8] = system: rat Norepinephrine Transporter (NET), gene 83511; experiment: NVS_TR_rNET: NovaScreen (NVS) Transporter Assay for rat Norepinephrine Transporter (NET) (AID 2283373)
Summary of the method: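 Competitive radioligand displacement at the rat NET using forebrain membrane preparations, 1 h incubation, filter-based scintillation readout. Primary testing in duplicate at a single 25 uM concentration; confirmed actives retested across concentrations.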

[9] = target: Androgen Receptor/SRC-1 Co-activator, AR (gene 367) (UniProt P10275); experiment: OT_AR_ARSRC1_0960: Odyssey Thera (OT) 16-hour HEK293T Protein-Complementation Assay for Androgen Receptor/SRC-1 Co-activator (AID 2283353);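 further: actives raise the signal above DMSO so potency reflects increased AR and SRC-1 complex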
Summary of the method: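 Sixteen-hour cell assay: Venus halves fused to AR and SRC-1 in HEK293T report binding. Images at 488/635 nm give an N/C ratio in the 488 nm channel over ≥400 cells, analysed as signal increase over DMSO.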

[10] = target: Androgen Receptor/SRC-1 Co-activator, AR (gene 367) (UniProt P10275); experiment: OT_AR_ARSRC1_0480: Odyssey Thera (OT) 8-hour HEK293T Protein-Complementation Assay for Androgen Receptor/SRC-1 Co-activator (AID 2283354);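 further: hits raise the complementation signal above DMSO so AC50 marks enhancers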
Summary of the method: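 Reconstituted split-Venus YFP signal from AR–SRC-1 interaction, read by imaging 8 h post-dose in stable HEK293T lines. The 488 nm nucleus-to-cytoplasm ratio (≥400 cells/image) was fitted upward against DMSO.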

[11] = target: Estrogen receptor beta (Homo sapiens) (UniProt Q92731); experiment: OT_ER_ERbERb_0480: Odyssey Thera (OT) 8-hour HEK293T Protein-Complementation Assay for Estrogen Receptor-beta/-beta Homodimer (AID 2283357);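 further: active means signal gain over DMSO baseline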
Summary of the method: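 ER-beta LBD homodimer PCA stably expressed in HEK293T; 8 h compound exposure, then formaldehyde fixation and Draq5 staining. Gain in nuclear/cytoplasmic fluorescence intensity versus DMSO vehicle, read on laser scanning cytometer.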

[12] = target: human Thyroid Receptor Alpha (TRa), THRA (gene 7067) (UniProt P10827); experiment: NVS_NR_hTRa_Antagonist: NovaScreen (NVS) Nuclear Receptor Binding Assay for human Thyroid Receptor Alpha Antagonism (TRa) (AID 2283362);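 further: activity is loss of signal relative to DMSO baseline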
Summary of the method: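 AlphaLISA chemiluminescent immunoassay readout, taken 1 h post-dosing in a cell-free system with extracted protein. Activity was scored as signal loss against DMSO negative control, from duplicate single-concentration (25 uM) testing followed by concentration-response follow-up.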

[13] = target: rat Androgen Receptor (AR), Ar (gene 24208) (UniProt P15207); experiment: NVS_NR_rAR: NovaScreen (NVS) Nuclear Receptor Binding Assay for rat Androgen Receptor (AR) (AID 2283366)
Summary of the method: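 Actives from a duplicate single-concentration (25 uM) primary run went on to concentration series. Displacement of radioligand was counted by filtration and scintillation, 18 h post-dose, using prostate extracts from testosterone-pretreated rats, with DMSO as baseline.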

[14] = target: T1, Estrogen receptor (Homo sapiens) + Estrogen receptor beta (Homo sapiens) (UniProt P03372+Q92731); experiment: OT_ER_ERaERb_0480: Odyssey Thera (OT) 8-hour HEK293T Protein-Complementation Assay for Estrogen Receptor-alpha/-beta Heterodimer (AID 2283352)
Summary of the method: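 Fluorescence intensity readout from a protein-fragment complementation reporter in HEK293T; ER-alpha/ER-beta LBD heterodimer. Dosing 8 h. Gain-of-signal fit relative to DMSO negative control; laser scanning cytometry of whole-well cell population.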

[15] = target: T1, Estrogen receptor (Homo sapiens) + Estrogen receptor beta (Homo sapiens); experiment: OT_ER_ERaERb_1440: Odyssey Thera (OT) 24-hour HEK293T Protein-Complementation Assay for Estrogen Receptor-alpha/-beta Homodimer (AID 2283356);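 further: heteromer of ER alpha and ER beta binding domains; hits raise reporter fluorescence and both agonists and antagonists give an increase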
Summary of the method: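 Readout: mean fluorescence intensity in nucleus (agonists) or nucleus plus cytoplasm (antagonists), read by laser scanning cytometer after 24 h compound exposure of HEK293T cells carrying ERα/ERβ LBD fragment-complementation constructs; DMSO baseline.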

[16] = target: Nuclear receptor subfamily 1 group I member 2 (Homo sapiens) (UniProt O75469); experiment: NVS_NR_hPXR: NovaScreen (NVS) Nuclear Receptor Binding Assay for human Pregnane X Receptor (PXR) (AID 2283365);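 further: a drop in FRET signal versus DMSO baseline means the compound binds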
Summary of the method: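 TR-FRET signal read at 2 h in a cell-free human PXR binding format. DMSO served as negative control and baseline; activity scored as signal loss. Single-concentration duplicate screen (25 uM), then concentration-response follow-up.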

Sequence of Estrogen receptor beta (Homo sapiens) (Q92731 whole entry, looked up, the tested form may be a part): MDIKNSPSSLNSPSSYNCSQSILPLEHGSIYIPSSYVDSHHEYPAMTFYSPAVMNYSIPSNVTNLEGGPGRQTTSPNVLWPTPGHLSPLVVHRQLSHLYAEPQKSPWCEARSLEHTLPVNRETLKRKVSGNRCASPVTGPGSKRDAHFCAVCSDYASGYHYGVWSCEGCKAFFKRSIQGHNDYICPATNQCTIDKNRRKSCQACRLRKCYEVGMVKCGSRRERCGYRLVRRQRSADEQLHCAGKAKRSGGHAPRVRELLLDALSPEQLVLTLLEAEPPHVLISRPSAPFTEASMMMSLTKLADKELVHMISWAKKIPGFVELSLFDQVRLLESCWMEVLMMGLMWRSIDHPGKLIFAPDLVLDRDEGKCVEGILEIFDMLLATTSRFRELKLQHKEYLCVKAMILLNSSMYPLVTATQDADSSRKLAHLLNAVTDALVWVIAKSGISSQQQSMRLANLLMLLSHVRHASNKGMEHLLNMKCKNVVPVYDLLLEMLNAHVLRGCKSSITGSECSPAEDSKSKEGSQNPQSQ
Sequence of human Peroxisome Proliferator-activated Receptor alpha (PPARa), PPARA (gene 5465) (Q07869 whole entry, looked up): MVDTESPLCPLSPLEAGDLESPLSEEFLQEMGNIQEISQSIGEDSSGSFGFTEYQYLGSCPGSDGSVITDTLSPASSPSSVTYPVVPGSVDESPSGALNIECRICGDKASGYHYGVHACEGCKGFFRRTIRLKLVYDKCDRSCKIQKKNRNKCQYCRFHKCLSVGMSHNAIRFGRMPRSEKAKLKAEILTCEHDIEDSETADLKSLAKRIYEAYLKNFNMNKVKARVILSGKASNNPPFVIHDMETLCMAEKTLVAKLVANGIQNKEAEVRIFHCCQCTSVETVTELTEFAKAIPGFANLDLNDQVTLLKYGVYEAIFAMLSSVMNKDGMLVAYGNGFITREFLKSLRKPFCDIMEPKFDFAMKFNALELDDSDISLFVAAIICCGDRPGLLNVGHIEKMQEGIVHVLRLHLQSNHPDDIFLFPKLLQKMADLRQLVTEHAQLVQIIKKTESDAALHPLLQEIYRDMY
Sequence of Androgen Receptor/SRC-1 Co-activator, AR (gene 367) (P10275 whole entry, looked up, the tested form may be a part): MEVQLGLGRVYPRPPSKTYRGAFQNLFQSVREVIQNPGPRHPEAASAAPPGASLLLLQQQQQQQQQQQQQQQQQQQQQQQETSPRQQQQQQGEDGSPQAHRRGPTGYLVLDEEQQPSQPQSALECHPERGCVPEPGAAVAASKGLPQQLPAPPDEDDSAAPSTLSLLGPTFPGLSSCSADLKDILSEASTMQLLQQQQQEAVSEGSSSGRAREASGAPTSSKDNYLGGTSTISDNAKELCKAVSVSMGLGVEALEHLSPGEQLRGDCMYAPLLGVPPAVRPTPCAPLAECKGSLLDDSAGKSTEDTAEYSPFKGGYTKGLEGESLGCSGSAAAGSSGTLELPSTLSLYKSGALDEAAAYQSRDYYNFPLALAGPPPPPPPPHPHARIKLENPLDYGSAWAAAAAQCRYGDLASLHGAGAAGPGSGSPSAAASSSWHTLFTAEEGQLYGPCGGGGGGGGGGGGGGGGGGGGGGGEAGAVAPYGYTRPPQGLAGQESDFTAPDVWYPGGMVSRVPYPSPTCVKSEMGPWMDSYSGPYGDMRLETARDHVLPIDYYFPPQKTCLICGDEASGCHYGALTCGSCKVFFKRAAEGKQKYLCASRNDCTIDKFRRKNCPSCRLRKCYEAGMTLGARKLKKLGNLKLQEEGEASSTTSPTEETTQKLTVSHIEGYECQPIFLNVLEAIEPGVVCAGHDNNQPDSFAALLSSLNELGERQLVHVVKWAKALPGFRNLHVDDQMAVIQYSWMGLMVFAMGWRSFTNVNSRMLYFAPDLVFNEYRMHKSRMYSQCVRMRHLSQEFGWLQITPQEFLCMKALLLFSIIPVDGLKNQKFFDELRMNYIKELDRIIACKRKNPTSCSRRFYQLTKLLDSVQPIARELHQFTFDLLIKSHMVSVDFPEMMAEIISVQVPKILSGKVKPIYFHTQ
Sequence of Estrogen receptor (Homo sapiens) (P03372 whole entry, looked up, the tested form may be a part): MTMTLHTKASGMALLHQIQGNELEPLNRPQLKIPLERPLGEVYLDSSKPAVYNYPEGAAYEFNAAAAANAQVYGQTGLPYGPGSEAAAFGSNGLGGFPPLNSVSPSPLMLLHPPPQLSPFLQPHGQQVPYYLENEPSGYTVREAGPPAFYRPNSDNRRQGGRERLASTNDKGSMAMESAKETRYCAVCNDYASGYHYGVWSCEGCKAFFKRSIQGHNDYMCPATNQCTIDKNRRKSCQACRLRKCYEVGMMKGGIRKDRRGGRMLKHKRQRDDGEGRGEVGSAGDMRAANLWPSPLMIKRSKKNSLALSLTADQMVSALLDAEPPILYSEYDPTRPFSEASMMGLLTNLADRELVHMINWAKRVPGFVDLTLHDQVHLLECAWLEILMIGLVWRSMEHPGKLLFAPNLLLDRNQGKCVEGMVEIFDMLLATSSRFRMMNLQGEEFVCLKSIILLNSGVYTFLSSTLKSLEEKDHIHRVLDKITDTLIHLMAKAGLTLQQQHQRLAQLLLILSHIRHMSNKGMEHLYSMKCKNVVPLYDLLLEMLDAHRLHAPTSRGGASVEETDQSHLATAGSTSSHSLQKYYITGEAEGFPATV
T1 sequence (P03372 whole entry, looked up, the tested form may be a part): as above
T1 sequence (Q92731 whole entry, looked up, the tested form may be a part): as the sequence (Q92731 whole entry, looked up, the tested form may be a part) above
Sequence of PGR (gene 5241) (P06401 whole entry, looked up): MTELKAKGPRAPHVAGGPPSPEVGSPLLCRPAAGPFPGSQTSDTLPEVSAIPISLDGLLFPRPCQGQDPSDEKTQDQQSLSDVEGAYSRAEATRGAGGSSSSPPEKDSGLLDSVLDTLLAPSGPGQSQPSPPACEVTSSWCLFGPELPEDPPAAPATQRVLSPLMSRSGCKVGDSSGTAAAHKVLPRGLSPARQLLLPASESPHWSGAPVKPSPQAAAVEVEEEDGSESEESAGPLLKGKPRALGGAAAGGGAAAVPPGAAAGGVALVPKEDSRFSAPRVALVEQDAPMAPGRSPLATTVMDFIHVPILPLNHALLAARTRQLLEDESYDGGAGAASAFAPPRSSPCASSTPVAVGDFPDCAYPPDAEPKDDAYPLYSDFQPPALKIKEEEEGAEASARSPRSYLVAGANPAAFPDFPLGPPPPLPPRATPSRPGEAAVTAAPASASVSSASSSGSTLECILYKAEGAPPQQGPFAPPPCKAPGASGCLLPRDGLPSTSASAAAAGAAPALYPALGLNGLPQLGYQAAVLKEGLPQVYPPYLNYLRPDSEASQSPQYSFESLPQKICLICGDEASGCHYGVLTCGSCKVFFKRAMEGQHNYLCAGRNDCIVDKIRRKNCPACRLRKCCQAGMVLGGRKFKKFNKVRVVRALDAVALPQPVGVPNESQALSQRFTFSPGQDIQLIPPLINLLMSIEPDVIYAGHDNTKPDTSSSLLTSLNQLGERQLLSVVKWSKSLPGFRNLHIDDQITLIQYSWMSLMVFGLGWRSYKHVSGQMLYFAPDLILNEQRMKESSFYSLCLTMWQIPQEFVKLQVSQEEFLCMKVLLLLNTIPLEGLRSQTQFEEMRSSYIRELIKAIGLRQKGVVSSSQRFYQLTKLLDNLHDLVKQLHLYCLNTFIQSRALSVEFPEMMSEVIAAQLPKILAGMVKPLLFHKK
Sequence of rat Mineralocorticoid Receptor (MR), Nr3c2 (gene 25672) (P22199 whole entry, looked up): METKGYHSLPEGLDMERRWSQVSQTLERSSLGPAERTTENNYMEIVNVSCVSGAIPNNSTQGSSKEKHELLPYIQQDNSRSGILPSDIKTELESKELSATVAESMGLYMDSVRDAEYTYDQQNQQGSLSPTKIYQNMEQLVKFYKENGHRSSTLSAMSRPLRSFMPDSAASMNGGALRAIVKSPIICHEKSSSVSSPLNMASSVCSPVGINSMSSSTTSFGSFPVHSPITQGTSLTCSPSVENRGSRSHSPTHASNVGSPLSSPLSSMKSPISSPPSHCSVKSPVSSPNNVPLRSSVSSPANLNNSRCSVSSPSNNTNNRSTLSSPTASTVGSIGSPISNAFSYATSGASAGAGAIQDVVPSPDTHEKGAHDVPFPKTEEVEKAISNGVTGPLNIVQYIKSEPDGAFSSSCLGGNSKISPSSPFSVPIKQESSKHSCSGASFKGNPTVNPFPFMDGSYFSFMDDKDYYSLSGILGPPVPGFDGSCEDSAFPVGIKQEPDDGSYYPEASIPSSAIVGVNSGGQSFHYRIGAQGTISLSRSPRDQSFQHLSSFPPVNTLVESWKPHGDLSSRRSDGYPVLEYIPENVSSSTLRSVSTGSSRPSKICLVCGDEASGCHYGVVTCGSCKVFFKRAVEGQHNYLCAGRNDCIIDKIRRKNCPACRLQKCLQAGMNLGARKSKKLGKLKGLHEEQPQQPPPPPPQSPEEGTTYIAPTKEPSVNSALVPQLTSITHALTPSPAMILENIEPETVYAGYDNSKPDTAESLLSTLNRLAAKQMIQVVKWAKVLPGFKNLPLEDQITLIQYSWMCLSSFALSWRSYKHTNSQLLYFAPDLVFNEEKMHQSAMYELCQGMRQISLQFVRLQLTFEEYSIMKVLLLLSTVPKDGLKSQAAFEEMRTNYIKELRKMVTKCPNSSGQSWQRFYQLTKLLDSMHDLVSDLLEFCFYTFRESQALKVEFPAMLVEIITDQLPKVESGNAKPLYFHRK
Sequence of Nuclear receptor subfamily 1 group I member 2 (Homo sapiens) (O75469 whole entry, looked up): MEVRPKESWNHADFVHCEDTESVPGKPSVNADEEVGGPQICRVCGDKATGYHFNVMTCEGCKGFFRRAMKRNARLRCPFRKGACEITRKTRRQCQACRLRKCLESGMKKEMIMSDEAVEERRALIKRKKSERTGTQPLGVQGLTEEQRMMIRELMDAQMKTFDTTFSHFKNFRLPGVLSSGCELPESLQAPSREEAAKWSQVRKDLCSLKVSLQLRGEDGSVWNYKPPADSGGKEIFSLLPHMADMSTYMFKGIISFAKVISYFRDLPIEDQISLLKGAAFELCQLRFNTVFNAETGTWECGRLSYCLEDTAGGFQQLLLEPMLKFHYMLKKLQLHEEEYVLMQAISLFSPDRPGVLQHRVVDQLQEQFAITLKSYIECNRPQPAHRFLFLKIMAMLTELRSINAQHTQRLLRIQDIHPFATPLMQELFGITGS

COc1cc(C=O)cc2c1[C@H](COC(N)=O)[C@]1(OC(C)=O)ON2C[C@H]2[C@@H]1N2C(C)=O
outcome [1]: inactive

CCC[CH2][Sn]([Cl])([CH2]CCC)[CH2]CCC
outcome [1]: inactive
outcome [2]: inactive
AC50 [3]: 23.5 nM (active)
AC50 (PGR (gene 5241)): 2.92 µM (active)
AC50 [4]: 726 nM (active)
AC50 [5]: 34.6 µM (active)
AC50 [6]: 11.1 µM (active)
AC50 [7]: 11.2 µM (active)
AC50 [8]: 14.4 µM (active)

Cc1cc(N=Nc2ccccc2C)ccc1N
AC50 [9]: 36 µM (active)
AC50 [10]: 67.5 µM (active)
AC50 [11]: 12.1 µM (active)
outcome [3]: inactive
outcome [12]: inactive
outcome [13]: inactive

Brc1ccc(Oc2ccccc2)cc1
outcome [1]: inactive

CNC(=O)Oc1cccc2c1OC(C)(C)C2
outcome [1]: inactive
outcome [14]: inactive
outcome [9]: inactive
outcome [10]: inactive
outcome [15]: inactive
outcome [11]: inactive

[O-][Cl+]O
outcome [1]: inactive
outcome [14]: inactive
outcome [15]: inactive
outcome [11]: inactive

CCCCC(CC)COC(=O)c1ccc(C(=O)OCC(CC)CCCC)c(C(=O)OCC(CC)CCCC)c1 (stereo not drawn)
outcome [9]: inactive
outcome [10]: inactive
outcome [16]: inactive

CCCCCOC(=O)c1ccccc1C(=O)OCCCCC
AC50 [1]: 56.2 µM (active)
AC50 [14]: 22.1 µM (active)
AC50 [15]: 42 µM (active)
AC50 [11]: 29.9 µM (active)
outcome [4]: inactive
outcome [6]: inactive

Nc1ccc([N+](=O)[O-])cc1
outcome [9]: inactive
outcome [10]: inactive
outcome [11]: inactive
outcome (PGR (gene 5241)): inactive

Nc1ccc(N=Nc2ccccc2)cc1
outcome [1]: inactive
AC50 [14]: 29 µM (active)
AC50 [15]: 39.4 µM (active)
AC50 [11]: 34.6 µM (active)
AC50 [6]: 15 µM (active)

O=C1CCCO1
outcome [9]: inactive
outcome [10]: inactive
outcome [11]: inactive

COC(=O)Nc1nc2ccccc2[nH]1
AC50 [9]: 3.78 µM (active)
outcome [10]: inactive
outcome [11]: inactive

CCC12COCN1COC2
outcome [1]: inactive

Cc1ccc([N+](=O)[O-])cc1
outcome [1]: inactive
outcome [14]: inactive
outcome [15]: inactive
outcome [11]: inactive

ClC1=C(Cl)[C@]2(Cl)[C@H]3[C@H]([C@@H]4C=C[C@H]3C4)[C@@]1(Cl)C2(Cl)Cl
outcome [1]: inactive

O=C(Oc1ccc(Br)cc1)N1CCN2CCC1CC2
outcome [1]: inactive
AC50 [6]: 7.13 µM (active)
AC50 [7]: 1.91 µM (active)

CN(C)c1ccc(C(=O)c2ccc(N(C)C)cc2)cc1
outcome [2]: inactive
outcome [11]: inactive
outcome [16]: inactive

CC(C)COC(=O)c1ccccc1C(=O)OCC(C)C
AC50 [1]: 31.4 µM (active)
AC50 [14]: 17.2 µM (active)
AC50 [15]: 31.1 µM (active)
AC50 [11]: 25.9 µM (active)
outcome [3]: inactive
